In PubChem BioAssay (NCATS):
Inconclusive results are not listed. Active and inactive are the calls of the source. Calls follow the shape of the dose curve; as a rule, active = well fitted curve in the direction sought with a large enough effect; inconclusive = small, poorly fitted or top-dose-only effect, or another doubt; inactive = no such curve, though single readings can be large; an effect the other way counts as inactive or inconclusive. Where a SMILES comes first, the peptide text is derived from it. Bridges are numbered along the chain shown (N, C = ends). [ ]: non-standard residue; d: D form. hArg = N=C(N)NCCCC[C@H](N)C(=O)O; Mpa = O=C(O)CCS

Columns and labels:
[1] = system: NIH3T3; experiment: Cytotoxic Profiling of Annotated Libraries Using Quantitative High-Throughput Screening (AID 1296008); details: Five cell lines viability, CellTiter-Glo ATP luminescence, 48-72 h; active compounds read low; also: nearly all actives have a fitted effect of over 60% in size
Outline: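 Cytotoxicity was measured as CellTiter-Glo ATP luminescence, read after 10 min at room temperature. Compound treatment of the cells lasted 48 or 72 hr at 37 degrees Celsius in a qHTS format.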

[2] = system: HACAT; experiment: qHTS assay to identify novel small-molecules to repurpose for Merkel cell carcinoma treatment (AID 1296009); details: MCC and control cell lines, CellTiter-Glo viability, 72 h; at 44.8 µM (top of the series) unless noted; also: nearly all actives have a fitted effect of over 60% in size
Outline: (§1)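 After compound transfer in DMSO, plates were kept 72 hr at 37 degree celsius. Luminescent ATP signal from CellTiter-Glo served as viability measure, normalized against DMSO and no-cell controls.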

[3] = system: MCC-13; experiment: as above; details: MCC and control cell lines, CellTiter-Glo viability, 72 h; series mostly up to 46 µM
Outline: as §1

[4] = system: MCC-26; experiment: as above; details: MCC and control cell lines, CellTiter-Glo viability, 72 h; series mostly up to 46 µM
Outline: as §1

[5] = system: MKL-1; experiment: as above; details: MCC and control cell lines, CellTiter-Glo viability, 72 h; series mostly up to 46 µM
Outline: as §1

[6] = system: MKL-2; experiment: as above; details: MCC and control cell lines, CellTiter-Glo viability, 72 h; series mostly up to 46 µM
Outline: as §1

[7] = system: UISO; experiment: as above; details: MCC and control cell lines, CellTiter-Glo viability, 72 h; series mostly up to 46 µM
Outline: as §1

[8] = system: WaGa; experiment: as above; details: MCC and control cell lines, CellTiter-Glo viability, 72 h; series mostly up to 46 µM
Outline: as §1

[9] = system: C33A; experiment: Primary qHTS to identify gynecologic anti-cancer compounds using libraries of approved drugs and bioactive compounds (AID 1345084); details: Gynecologic cancer cell panel viability, ATPlite luminescence, 48 h; series mostly up to 57.5 µM; also: nearly all actives have a fitted effect of over 55% in size
Outline: (§2)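 Cytotoxicity screen measuring ATP content by luciferase luminescence. Each compound is applied at five concentrations for 48 h at 37 C with 5% CO2.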

[10] = system: CAOV3; experiment: as above; details: Gynecologic cancer cell panel viability, ATPlite luminescence, 48 h; series mostly up to 57.5 µM
Outline: as §2

[11] = system: CASKI; experiment: as above; details: Gynecologic cancer cell panel viability, ATPlite luminescence, 48 h; series mostly up to 57.5 µM
Outline: as §2

[12] = system: Es-2; experiment: as above; details: Gynecologic cancer cell panel viability, ATPlite luminescence, 48 h; series mostly up to 57.5 µM
Outline: as §2

[13] = system: HeLa; experiment: as above; details: Gynecologic cancer cell panel viability, ATPlite luminescence, 48 h; series mostly up to 57.5 µM
Outline: as §2

[14] = system: Hek293T; experiment: as above; details: Gynecologic cancer cell panel viability, ATPlite luminescence, 48 h, control line for the selectivity index; series mostly up to 57.5 µM
Outline: as §2

[15] = system: JEG-3; experiment: as above; details: Gynecologic cancer cell panel viability, ATPlite luminescence, 48 h; series mostly up to 57.5 µM
Outline: as §2

[16] = system: OV90; experiment: as above; details: Gynecologic cancer cell panel viability, ATPlite luminescence, 48 h; series mostly up to 57.5 µM
Outline: as §2

[17] = system: PA-1; experiment: as above; details: Gynecologic cancer cell panel viability, ATPlite luminescence, 48 h; series mostly up to 57.5 µM
Outline: as §2

[18] = system: SKOV3; experiment: as above; details: Gynecologic cancer cell panel viability, ATPlite luminescence, 48 h; series mostly up to 57.5 µM
Outline: as §2

[19] = system: NIH3T3; experiment: qHTS assay to identify novel small-molecules to repurpose for Merkel cell carcinoma treatment (AID 1296009); details: MCC and control cell lines, CellTiter-Glo viability, 72 h; at 44.8 µM (top of the series) unless noted; also: nearly all actives have a fitted effect of over 60% in size
Outline: as §1
% is scaled to controls: 0 for no effect and ±100 for the full control effect.

CC(=O)SC[C@@H](Cc1ccccc1)C(=O)NCC(=O)OCc1ccccc1
inactive: max response [1] -11.9% | outcome [2] | outcome [3] | outcome [4] | outcome [5] | outcome [6] | outcome [7] | outcome [8] | outcome [9] | outcome [10] | outcome [11] | outcome [12] | outcome [13] | outcome [14] | outcome [15] | Potency [16] | outcome [17] | outcome [18]

CC(=O)Nc1ccccc1
inactive: outcome [1] | outcome [2] | outcome [3] | outcome [4] | outcome [5] | outcome [6] | outcome [19] | outcome [7] | outcome [8] | outcome [9] | outcome [11] | outcome [12] | outcome [13] | outcome [14] | outcome [15] | Potency [16] | outcome [17] | outcome [18]

CO[C@@]1(NC(=O)C(C(=O)O)c2ccc(O)cc2)C(=O)N2C(C(=O)O)=C(CSc3nnnn3C)CO[C@@H]21 (stereo not given in full)
inactive: max response [1] -2.47% | outcome [2] | outcome [3] | outcome [4] | outcome [5] | outcome [6] | outcome [7] | outcome [8] | outcome [9] | outcome [10] | outcome [11] | outcome [12] | outcome [13] | outcome [14] | outcome [15] | Potency [16] | outcome [17] | outcome [18]

O=C(O)CCCCC1CCSS1 (stereo not given)
inactive: max response [1] 1.45% | outcome [2] | outcome [3] | outcome [4] | outcome [5] | outcome [6] | outcome [7] | outcome [8] | outcome [9] | outcome [10] | outcome [11] | outcome [12] | outcome [13] | outcome [14] | outcome [15] | Potency [16] | outcome [17] | outcome [18]

CCc1nnc(NS(=O)(=O)c2ccc(N)cc2)s1
inactive: max response [1] 3.74% | outcome [2] | outcome [3] | outcome [4] | outcome [5] | outcome [6] | outcome [7] | outcome [8] | outcome [9] | outcome [10] | outcome [11] | outcome [12] | outcome [13] | outcome [14] | outcome [15] | Potency [16] | outcome [17] | outcome [18]

NC(=O)[C@@H]1CSSCCC(=O)N[C@@H](CCCCN=C(N)N)C(=O)NCC(=O)N[C@@H](CC(=O)O)C(=O)N[C@@H](Cc2c[nH]c3ccccc23)C(=O)N2CCC[C@H]2C(=O)N1 ([Mpa][hArg]GDWPC-NH2; disulfide 1-7)
inactive: max response [1] -4.92% | outcome [2] | outcome [3] | outcome [4] | outcome [5] | outcome [6] | outcome [7] | outcome [8] | outcome [9] | outcome [10] | outcome [11] | outcome [12] | outcome [13] | outcome [14] | outcome [15] | Potency [16] | outcome [17] | outcome [18]

CN1C(C)(C)CCCC1(C)C
inactive: max response [1] -1.07% | outcome [2] | outcome [3] | outcome [4] | outcome [5] | outcome [6] | outcome [7] | outcome [8] | outcome [9] | outcome [10] | outcome [11] | outcome [12] | outcome [13] | outcome [14] | outcome [15] | Potency [16] | outcome [17] | outcome [18]

CN/C(=C\[N+](=O)[O-])NCCSCc1csc(CN(C)C)n1
inactive: max response [1] 0.469% | outcome [2] | outcome [3] | outcome [4] | outcome [5] | outcome [6] | outcome [7] | outcome [8] | outcome [9] | outcome [10] | outcome [11] | outcome [12] | outcome [13] | outcome [14] | outcome [15] | Potency [16] | outcome [17] | outcome [18]

CCOc1ccccc1O[C@H](c1ccccc1)[C@H]1CNCCO1
inactive: max response [1] 1.71% | outcome [2] | outcome [3] | outcome [4] | outcome [5] | outcome [6] | outcome [7] | outcome [8] | outcome [9] | outcome [10] | outcome [11] | outcome [12] | outcome [13] | outcome [14] | outcome [15] | Potency [16] | outcome [17]

CCCCOC(=O)c1ccc(N)cc1
inactive: max response [1] -6.66% | outcome [2] | outcome [3] | outcome [4] | outcome [5] | outcome [6] | outcome [7] | outcome [8] | outcome [9] | outcome [10] | outcome [11] | outcome [12] | outcome [13] | outcome [14] | outcome [15] | Potency [16] | outcome [17] | outcome [18]

O=C(O)c1ccccc1OP(=O)(O)O
inactive: max response [1] 3.2% | outcome [2] | outcome [3] | outcome [4] | outcome [5] | outcome [6] | outcome [7] | outcome [8] | outcome [9] | outcome [10] | outcome [11] | outcome [12] | outcome [13] | outcome [14] | outcome [15] | Potency [16] | outcome [17] | outcome [18]

Cc1onc(-c2ccccc2)c1-c1ccc(S(N)(=O)=O)cc1
inactive: outcome [1] | outcome [2] | outcome [3] | outcome [4] | outcome [5] | outcome [6] | outcome [19] | outcome [7] | outcome [8] | outcome [11] | outcome [12] | outcome [13] | outcome [14] | outcome [15] | Potency [16] | outcome [17] | outcome [18]

CCCCCCCC(=O)OCC(COC(=O)CCCCCCC)OC(=O)CCCCCCC
inactive: max response [1] 4.46% | outcome [2] | outcome [3] | outcome [4] | outcome [5] | outcome [6] | outcome [7] | outcome [8] | outcome [9] | outcome [10] | outcome [11] | outcome [12] | outcome [13] | outcome [14] | outcome [15] | Potency [16] | outcome [17] | outcome [18]

Cc1cccc(Nc2ccccc2C(=O)O)c1C
inactive: max response [1] 1.27% | outcome [2] | outcome [3] | outcome [4] | outcome [5] | outcome [6] | outcome [7] | outcome [8] | outcome [9] | outcome [10] | outcome [11] | outcome [12] | outcome [13] | outcome [14] | outcome [15] | Potency [16] | outcome [17] | outcome [18]
